Reference: PubChem BioAssay AID489037 (National Center for Advancing Translational Sciences (NCATS), 2010)
Results filed as inconclusive are left out. Active and inactive are the calls of the source. Calls follow the shape of the dose curve; as a rule, active = well fitted inhibition curve with a large enough effect; inconclusive = small, poorly fitted or top-dose-only effect, or effect the other way; inactive = no such curve, though single readings can be large or run the other way.

Biological target: Nuclear receptor ROR-gamma (Mus musculus) (UniProt P51450)
Assay: Secondary confirmation assay for inhibitors of ROR gamma transcriptional activity
Details: Drosophila S2 Gal4-RORgamma UAS-luciferase reporter, 20 h
Excerpt: NIH Molecular Libraries Probe Production Network [MLPCN] NIH Chemical Genomics Center [NCGC] MLPCN Grant: R03 DA026211-01 Assay Provider: Dan Littman, New York University Keywords: NIH Roadmap, MLPCN, MLI, MLSMR, qHTS, NCGC, qHTS, nuclear hormone receptor, retinoic acid-related orphan receptor, ROR gamma Assay Overview: The retinoic acid-related orphan receptor (ROR) gamma is a transcription factor that has a central role in the differentiation of Th17 cells, a subset of T helper cells that secrete the inflammatory cytokines IL-17, IL-17F, and IL-22. Th17 cells have been implicated in graft versus host disease, autoimmune disease and asthma. ROR gamma is induced in naive T helper cells in the presence of TGF-beta combined with IL-6, IL-21, or IL-23, and thereafter directs the expression of the Th17 lineage cytokines. To study the mechanism of action of ROR gamma, an insect cell-based assay was screened. […] Small molecule inhibitors of ROR gamma activity are detected by a decrease in luciferase reporter activity.
Assay Protocol Summary: For screening, 600 cells in 4 uL/well were dispensed into white solid 1536-well plates (Grenier) using a solenoid-based dispenser. […] After addition of 1.5 uL Photinus luciferase detection reagent, the plates were incubated 10 min at ambient temperature and then read by an ViewLux (Perkin Elmer) to detect luminescence. […]

Nuclear receptor ROR-gamma (Mus musculus), sequence (P51450 whole entry, looked up): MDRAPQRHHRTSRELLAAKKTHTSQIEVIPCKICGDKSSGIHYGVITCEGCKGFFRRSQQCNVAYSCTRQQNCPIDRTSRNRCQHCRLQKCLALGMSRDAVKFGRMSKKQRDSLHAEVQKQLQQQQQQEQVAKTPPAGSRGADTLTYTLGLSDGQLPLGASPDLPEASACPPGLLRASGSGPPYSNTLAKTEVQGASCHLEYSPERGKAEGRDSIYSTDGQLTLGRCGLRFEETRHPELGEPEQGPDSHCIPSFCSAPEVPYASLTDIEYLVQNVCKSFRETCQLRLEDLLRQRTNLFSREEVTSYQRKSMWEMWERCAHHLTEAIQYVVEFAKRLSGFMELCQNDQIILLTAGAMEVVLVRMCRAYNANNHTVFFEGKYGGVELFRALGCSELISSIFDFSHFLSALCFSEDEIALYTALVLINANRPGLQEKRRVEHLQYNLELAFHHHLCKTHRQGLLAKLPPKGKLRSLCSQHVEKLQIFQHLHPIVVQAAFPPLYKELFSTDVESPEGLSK

Row | SMILES | Potency
1 | CC1OC(O[C@@H]2C(O)CC(O[C@@H]3C(O)C[C@@H](OC4CC[C@@]5(C)C6CC[C@]7(C)C(C8=CC(=O)OC8)C(O)C[C@@]7(O)[C@H]6CC[C@@H]5C4)OC3C)OC2C)CC(O)C1O (some centres not stated) | 4.07 µM (active)
2 | CO[C@H]1[C@@H](O)CC(OC2[C@@H](O)CC(OC3[C@@H](O)C[C@H](OC4CC[C@@]5(C)C(CCC6C5CC(O)[C@]5(C)[C@H](C7=CC(=O)OC7)CCC65O)C4)O[C@@H]3C)O[C@@H]2C)O[C@@H]1C (some centres not stated) | 1.82 µM (active)
